Measured values taken from PubChem BioAssay AID485364 (National Center for Advancing Translational Sciences (NCATS), 2010).
Screen size: about 360,000 compounds; about 11,000 (3.1%) were called active. Another 4% or so got no clear call; they are omitted. Only a selection was taken, and actives are over-represented in it overall. Values without a mark were called inactive. Calls come from the whole dose curve; as a rule, active = well fitted inhibition curve with a large enough effect; inconclusive = small, poorly fitted or top-dose-only effect; inactive = no such curve, though single readings can be large or run the other way.

The molecules below were run against Schistosoma mansoni thioredoxin glutathione reductase (TGR) (UniProt Q962Y6) (assay: qHTS Assay for the Inhibitors of Schistosoma Mansoni Peroxiredoxins). Settings: purified TGR, DTNB reduction, TNB absorbance 405 nm; series mostly up to 114 µM; activity change, negative = inhibition: at the top concentration.
Description: Schistosomiasis is a major neglected tropical disease that currently affects over 200 million. It is caused by different species of flatworms, such as Schistosoma mansoni. Over the last century, drugs to treat the disease have evolved from potassium antimonyl tartrate, artemisinin, oxamniquine, to praziquantel, with praziquantel remaining the universally-used single drug of choice over the past three decades. However, transmission rates have changed little with praziquantel, and there is evidence for the development of drug resistant parasites. Because there is currently no suitable alternative therapy available, there is an urgent need to identify new targets and drugs for schistosomiasis treatment. Thioredoxin glutathione reductase (TGR), one uniquely positioned S. mansoni enzyme, has been identified as a major component of the worms' distinct and compressed antioxidant "firewall". TGR is a multifunctional enzyme that catalyzes the interconversion between reduced and oxidized forms of both glutathione (GSH) and thioredoxins, thus making it an attractive new antiparasitic target. Recently, a quantitative high-throughput screen of the NIH Molecular Libraries Small Molecule Repository (MLSMR, ~71K at the time of the screen in 2007) was performed using an assay that targeted both TGR and peroxiredoxin2 (Prx2, an H2O2-reducing enzymatic component of the S. mansoni redox "firewall") by following the decrease of NADPH fluorescence. […] Additional mechanistic link between exogenous NO donation and parasitic injury for the oxadiazole-2-oxide class of compounds was also expanded and better defined. Although the screen addressed both TGR and Prx2, the assay required post-screen target deconvolution for further characterization of the actives. In addition, the fluorescence assay was also subject to fluorescence interference from compound library members. We have developed a 1536-well-based kinetic HTS assay to address TGR alone. The assay followed the reduction of 5, 5'-dithiobis (2-nitrobenzoic acid) (DTNB) (Ellman's reagent) by NADPH and measured the increase in absorbance at 412 nm of the reaction product, TNB. […] This assay format can be used to screen the current MLSMR collection (with >300K compounds available) to find novel TGR inhibitors. Furoxan is a good choice to serve as a positive control in the primary HTS assay.
Three microliters of reagents (100 uM NADPH and 20 nM TGR or 100 uM NADPH as no-enzyme control) were dispensed into 1,536-well black clear-bottomed plates. Compounds (23 nL) were transferred via Kalypsys pin tool equipped with 1536-pin array (10 nL slotted pins, V&P Scientific, San Diego, CA). The plates were then be incubated for 15 min at room temperature, and 1 uL aliquot of 500 uM NADPH were added, immediately followed by a 1 uL aliquot of 15 mM DTNB to start the reaction. The plate was transferred to a ViewLux high-throughput CCD imager (Perkin-Elmer, Wellesley, MA) where kinetic measurements of the TNB absorbance were acquired using a 405 excitation filter. Throughout the screen, reagent bottles and all liquid lines were made light-tight to minimize reagent degradation. All screening operations were performed on a fully integrated robotic system (Kalypsys, San Diego, CA) containing one RX-130 and two RX-90 anthropomorphic robotic arms (Staubli, Duncan, SC). Library plates were screened starting from the lowest and proceeding to the highest concentration, and a "double-dipping" step of the highest concentration was required to access higher concentrations of compounds. Vehicle-only plates, with DMSO being pin-transferred to the entire column 5-48 compound area, were inserted uniformly at the beginning and the end of each library in order to monitor for and record any shifts in the background, which can be affected by reagent dispensers or loss in enzyme activity overtime. […]
% is set by controls: 0 for no effect and ±100 for the full control effect; potency is the fitted concentration of half-maximal effect.
Note: nearly all actives have a fitted effect of over 60% in size.

Compound	activity change, negative = inhibition	Potency
Cc1c(Cl)cccc1NC(=O)c1noc2c1CCCC2	3.49%	–
CCOc1ccccc1N(C)C(=O)c1cc2c(s1)-c1ccccc1OC2	0.733%	–
COc1ccc(C(=O)COC(=O)CNC(=O)c2cccs2)cc1Br	-32.3%	–
O=C(CSc1nccn1C1CCCC1)Nc1cc(C(F)(F)F)ccc1Cl	6.6%	–
Cc1ccc(-c2nc(CS(=O)(=O)CC(=O)NCc3ccccc3Cl)c(C)o2)cc1	-12.7%	–
O=C(Cn1cnc2c(oc3ccccc32)c1=O)Nc1ccc(OC(F)(F)F)cc1	6.89%	–
Cc1ccc(OCC(=O)c2cc(C)n(Cc3ccco3)c2C)c([N+](=O)[O-])n1	–	35.5 µM (active)
O=c1[nH]c2cc(Br)ccc2n2cccc12	-2.58%	–
CCC(=O)N1CCc2cc(S(=O)(=O)NC(C(=O)NCCc3ccc(C)cc3)C(C)C)ccc21 (centres undefined)	6.61%	–
CCCCCn1c(=O)[nH]c2cc(C(=O)Nc3cc(C)cc(C)c3)ccc2c1=O	0.323%	–
CCOC(=O)c1c(C)[nH]c(CCC(=O)NCCCN2CCN(c3cccc(Cl)c3)CC2)c1C	-6.57%	–
O=C(CN1CCN(S(=O)(=O)/C=C/c2ccccc2)CC1)NC(=O)NCc1ccco1	–	28.2 µM (active)
Cc1ccc(CNC(=O)CCCNC(=O)c2ccc(Cl)cc2)n1C	–	25.1 µM (active)
O=C(CC(c1cccs1)N1Cc2ccccc2C1=O)Nc1ccc(F)cc1F (centres undefined)	-8.15%	–
COc1ccc(-n2c(C)nc3c(cnn3-c3ccc(F)cc3)c2=O)cc1	7.03%	–
Cc1ccc(Cn2c(=O)n(Cc3nc(-c4ccccc4)no3)c(=O)c3cc4c(cc32)OCO4)cc1	-1.74%	–
O=C(O)c1ccc(CSc2nc3cccnc3n2Cc2cccc(F)c2)cc1	9.94%	–
Cc1ccc(C)c(-n2c(SCC(=O)O)nc3sc4c(c3c2=O)CCCC4)c1	-7.97%	–
O=C(c1ccc2c(c1)N(Cc1ccccc1F)C(=O)c1ccccc1S2(=O)=O)N1CCOCC1	-5.87%	–
O=C(CSc1ccc(-c2ccccn2)nn1)Nc1ccccc1	1.31%	–
CC1CC(C)CN(CC(=O)Nc2ccc(S(N)(=O)=O)cc2)C1 (centres undefined)	-6.12%	–
COc1ccc(Cn2ccc3nc(C)c(C(=O)Nc4ccc(C)c(F)c4)cc3c2=O)cc1	-0.138%	–
CCOC(=O)c1c(NC(C)=O)c2c3c(sc2n1Cc1c(C)cc(C)cc1C)CCCC3	1.55%	–
COc1ccc(NC(=O)CSc2ccc(-c3ccco3)nn2)c(OC)c1	–	20 µM (active)
COc1ccc(NC(=O)C(=O)NCc2ccco2)cc1	0.649%	–

Compound	activity change, negative = inhibition	Potency
Cc1nc2sc3c(c2c(=O)n1NC(=O)CCl)CCCC3	–	39.8 µM (active)
COc1ccccc1-c1noc(CSc2nnc(-c3ccccc3)n2-c2ccc(C)c(C)c2)n1	4.75%	–
Cc1cc(C)cc(OCC(=O)Nc2c(C(=O)c3ccccc3)oc3ccccc23)c1	-3.12%	–
CCc1ccc(S(=O)(=O)c2nnn3c2nc(NCc2ccccc2OC)c2cc(Cl)ccc23)cc1	8.14%	–
Cc1ccccc1-c1nc(CS(=O)(=O)CC(=O)N2CCc3ccccc3C2)c(C)o1	–	3.55 µM (active)
Cn1cnc([N+](=O)[O-])c1Sc1ccccc1	–	50.1 µM (active)
O=C(/C=C/c1ccco1)NC(=S)N1CCCCC1	–	25.1 µM (active)
O=C(NC(=S)Nc1ccccc1C(=O)O)c1ccc(-c2ccc(Br)cc2)o1	–	3.55 µM (active)
O=C(CSc1cccc2cccnc12)N/N=C/c1cccnc1	10.9%	–
COc1cc(C2c3c(oc4ccccc4c3=O)C(=O)N2c2nc(C)c(C)s2)ccc1O (centres undefined)	-26.8%	–
Cc1ccc(CN2CCN(Cc3ccc4ncccc4c3)CC2CCO)cc1 (centres undefined)	1.94% [at 57.1 µM]	–
Cc1ccccc1NC(=O)c1cc2c([nH]c1=O)CC(C)(C)CC2=O	2.06%	–
O=C1Oc2ccccc2C(=O)/C1=C/c1ccccc1O	–	2 µM (active)
Cc1cc(NS(=O)(=O)c2ccc(NC(=O)c3cccnc3)cc2)nc(C)n1	-0.523%	–
Cc1ccc(Cn2c(C)nc3c(c2=O)c2nc4ccccc4nc2n3Cc2ccco2)cc1	–	1.41 µM (active)
CCn1c(=O)c(=O)[nH]c2c(=O)oc3ccc(S(=O)(=O)Nc4ccc(OC)cc4)cc3c21	–	35.5 µM (active)
CCc1nc(-c2cc(S(=O)(=O)N3CCN(c4ccc(OC)cc4)CC3)ccc2OC)no1	3.63%	–
Cc1cccn2c(=O)c3cc(C(=O)NC(C)c4ccccc4)c(=N)n(CCCO)c3nc12 (centres undefined)	13.1%	–
Cc1ccc(N2C(=O)C3C(c4ccccc4)(C2=O)C3(c2ccccc2)c2ccccc2)cc1 (centres undefined)	4.1%	–
O=C(Nc1ccccc1)O/N=C1\CCCCC1c1ccc([N+](=O)[O-])cc1[N+](=O)[O-] (centres undefined)	8.17%	–
CC(CCCc1ccccc1)NC(=O)c1nn(-c2ccc(Cl)cc2)nc1CO (centres undefined)	-0.0745%	–
O=C(Nc1ccccc1F)C(c1ccccc1)N1Cc2ccccc2C1=O (centres undefined)	1.88%	–
Cc1cc(NC(=O)CS(=O)(=O)c2cn(C)c3ccccc23)no1	–	28.2 µM (active)
CN(CC(=O)Nc1ccc(F)cc1)C(=O)c1ccc(-c2ccc(Cl)cc2)o1	-27.9%	–
Cc1cc(C(=O)COC(=O)CNC(=O)c2ccc(F)cc2)c(C)n1Cc1ccco1	-4.25%	–

Compound	activity change, negative = inhibition	Potency
COc1ccc(C2=NC(c3ccncc3)=Nc3ccc(Br)cc3N2)cc1	-3.27%	–
Cc1cc(-c2ccc(C)c(S(=O)(=O)N3c4ccccc4CC3C)c2)on1 (centres undefined)	11.2%	–
Cc1ccc(C)n1-c1nnc(N2CCC(C(=O)NCc3ccccc3Cl)CC2)s1	-21.1%	–
CCOC(=O)c1cccc(NC(=O)C(Cc2ccccc2)NS(=O)(=O)c2cccc3nsnc23)c1 (centres undefined)	3.11%	–
CCOc1cnc(-c2c(-c3ccccc3Cl)noc2C)o1	-5.55%	–
CCOC(=O)N1CCN(C(c2cccnc2)c2ccc3cccnc3c2O)CC1 (centres undefined)	–	0.316 µM (active)
COc1cccc(/C=C2\SC(=N)N(c3ccc(F)cc3)C2=O)c1	3.46%	–
Cc1ccc(Oc2c(C(F)(F)F)oc3c(CN4CCCCC4)c(O)ccc3c2=O)cc1	-1.67%	–
Cc1nnsc1S(=O)(=O)Cc1ccccc1Cl	-2.4%	–
O=C(Nc1ccc(S(=O)(=O)Nc2ncccn2)cc1)c1cncc(Br)c1	3.58%	–
O=S(=O)(NCc1ccccc1)c1ccc(S(=O)(=O)N2CCCC2)cc1	-0.62%	–
Fc1ccc(C(Nc2ccc(Cl)c(C(F)(F)F)c2)c2nnc(-c3ccccc3)o2)cc1 (centres undefined)	-1.3%	–
Cc1ccc(COC(=O)CN2C(=O)NC3(CCCC3)C2=O)cc1	-26.1%	–
O=C1CSC2(C(=O)N(Cc3ccccc3)c3ccccc32)N1c1cccc(F)c1 (centres undefined)	0.896%	–
NS(=O)(=O)c1ccc(NC(=O)COc2ccc(S(=O)(=O)NC3CCCCC3)cc2)cc1	4.88%	–
Cc1ccc2nc(N3C(=O)C(O)=C(C(=O)c4ccco4)C3c3cccc(O)c3)sc2c1 (centres undefined)	-23.4%	–
CCCCOc1ccc(C(C)(O)CCN2CCOCC2)cc1 (centres undefined)	12.9%	–
NC(=O)C1(N2CCCCC2)CCN(C2CC(=O)N(Cc3ccc(N4CCCC4=O)cc3)C2=O)CC1 (centres undefined)	–	25.1 µM (active)
Cc1ccccc1NC(=O)c1c(NC(=O)c2ccccc2F)sc2c1CCC(C)C2 (centres undefined)	-0.827%	–
Cc1ccn2c(Nc3ccc4c(c3)OCCO4)c(-c3ccc(C)s3)nc2c1	4.83%	–
COC(=O)c1cc(NC(=O)CN2CCC(C(N)=O)(N3CCCCC3)CC2)cc(C(=O)OC)c1	3.3%	–
Cc1ccccc1-c1nnc(SCC(=O)NCc2ccc3c(c2)OCO3)n1C	-18.6%	–
COc1ccc(NC(=O)/C(Cl)=C(/Cl)S(=O)Cc2ccc(C)cc2)cn1 (centres undefined)	0%	–
CCc1cccc(CC)c1NC(=S)NCc1ccc2[nH]c(C)cc2c1	4.53%	–
O=C(NC(=S)Nc1cccc(-c2ccc(CO)o2)c1)c1cccs1	–	20 µM (active)

Compound	activity change, negative = inhibition	Potency
COc1cc(/C=C2/C(=O)NN(c3ccc(F)cc3)C2=O)cc([N+](=O)[O-])c1O	-12.7%	–
S=C(Nc1cccnc1)Nc1ccccn1	-24.5%	–
Cc1ccc(Nc2c(-c3ccc(C)cc3)nc3cnccn23)cc1	-3.11%	–
O=C(CSc1nc(=O)n(Cc2cccnc2)c2c1CCC2)Nc1ccc(F)cc1F	3.22%	–
CCCN1CCN(CCCNC(=O)Cn2nc(CC)n3c(cc4occc43)c2=O)CC1	-11.9%	–
Cc1ccc(Nc2nc3ccccc3nc2-n2nc(C)cc2C)c(Cl)c1	1.74%	–
C/C=C\C=C\C(=O)N1CC2(CC(c3cccc(NC(=O)/C(C)=C\C)c3)=NO2)C[C@H]1C(N)=O (some centres undefined)	–	7.94 µM (active)
CCOc1ccc(-c2cc3c(=O)n(CC(=O)NCc4ccc(OC)cc4)ccn3n2)cc1	7.47%	–
CCOC(=O)c1ccc(NC(=O)CS(=O)(=O)c2cn(CC)c3ccccc23)cc1	1.35%	–
CCc1ccc2oc(-c3ccc(N)cc3)nc2c1	5.8%	–
COCCn1nnnc1C(c1cc2ccc(OC)cc2[nH]c1=O)N1CCc2ccccc2C1 (centres undefined)	–	44.7 µM (active)
Cc1cccc(N2CCN(C(=O)CCSCc3ccccc3F)CC2)c1C	11.4%	–
CCOc1ccccc1NC(=O)NC1CCCCCCC1	-7.77%	–
COc1ccc(S(=O)(=O)/N=C2\C=C(NS(=O)(=O)c3ccccc3)C(=O)c3ccccc32)cc1	–	35.5 µM (active)
Cc1ccccc1-c1nc2scc(CCNC(=O)C(=O)Nc3ccc(F)cc3F)n2n1	0.0736%	–
COc1ccc(Br)c2c1C(=O)CC2	–	35.5 µM (active)
CCCNC(=O)NCc1ccc(N2CCCC2=O)cc1	2.65%	–
CC1=C(C(=O)OCc2ccc(C)cc2)C(c2c(Cl)cccc2Cl)CC(=O)N1 (centres undefined)	-1.29%	–
Cc1ccc(CNC(=O)CCc2c(C)nc3nc(CNC(=O)OC(C)(C)C)nn3c2C)cc1	-4.1%	–
Cc1ccc(CNC(=O)Cn2c(=O)ccc3cc(S(=O)(=O)N4CCCC4)ccc32)cc1	-0.446%	–
COc1cccc(N2C(=O)NC(=O)/C(=C\c3ccc([N+](=O)[O-])s3)C2=O)c1	–	8.91 µM (active)
Cc1cc(C)nc(SCc2nnc(SCC(=O)Nc3ncc(C)s3)n2Cc2ccco2)n1	-8.76%	–
CCOC(=O)Nc1ccc2c(c1)N(C(=O)CCCl)c1ccccc1[S@]2=O	–	14.1 µM (active)
CCn1c(SCC(=O)Nc2cc(C)c(Cl)cc2OC)nnc1-c1ccco1	-27.1%	–
